The full ranking holds about 33,000 sequences; the median of “E-score (-0.5 to 0.5)” is about -0.04, and the highest 2% start at about 0.36. Many of the other results were omitted from the sample, so the highest values are more common in it than they were.
These sequences were tested against T1, Hmlalpha2 (UniProt P0CY09) (assay: PBM E-score (8-mer binding enrichment) (E-score (-0.5 to 0.5)); higher = stronger / more preferred TF binding). Conditions: protein concentration: 200 nM; construct: GST-full length.
T1 sequence: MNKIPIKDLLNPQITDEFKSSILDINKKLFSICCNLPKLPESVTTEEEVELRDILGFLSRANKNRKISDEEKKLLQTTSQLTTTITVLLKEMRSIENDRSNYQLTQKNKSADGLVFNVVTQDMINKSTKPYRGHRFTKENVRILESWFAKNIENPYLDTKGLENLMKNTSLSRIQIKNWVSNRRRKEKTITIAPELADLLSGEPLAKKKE
Experimental: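 Universal 'all 10-mer' protein binding microarrays (Agilent AMADID 015681) probed with GST-tagged S. cerevisiae TFs (full-length or DBD) made by in vitro transcription/translation (PURExpress), about 100-200 nM. Bound TF was detected with fluorescent anti-GST. Each ungapped 8-mer (which stands for itself and its reverse complement) is scored by the PBM enrichment score (E-score), a modified Wilcoxon-Mann-Whitney statistic from -0.5 to +0.5, computed with the Universal PBM Analysis Suite. Scale: above 0.35 generally sequence-specific binding.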

Row | Sequence | PBM E-score
1 | CACATAAC | 0.242
2 | GGTACAAA | 0.138
3 | GATTCCAA | -0.0677
4 | CTCGTAGA | -0.0578
5 | CAGCAGCG | 0.0849
6 | ATAACACC | 0.259
7 | ACCGACTG | -0.317
8 | AACATGCC | 0.388
9 | ACATAGCA | 0.392
10 | ATGTACAC | 0.43
11 | ATCTACTC | 0.00965
12 | ATTACACC | 0.382
13 | ATGTAATA | 0.48
14 | AGGTTCTG | -0.0953
15 | CTTGGTCC | -0.159
16 | CAAGTACA | 0.266
17 | GGATGGAA | -0.175
18 | ACGTGTAC | 0.382
19 | AGATGTTG | -0.0256
20 | ATCGCTGC | -0.136
21 | AACATCTT | -0.0095
22 | TTCATGAA | -0.00198
23 | GTACATGA | 0.426
24 | AACATAGA | 0.284
25 | TATAACGA | 0.176

Row | Sequence | PBM E-score
26 | AAGACACG | 0.373
27 | AGAGGTCC | -0.273
28 | GGCCAGCC | -0.192
29 | CCATCGCC | -0.261
30 | AGTACATA | 0.401
31 | GTTTGACA | 0.303
32 | AGAATACG | 0.192
33 | TTTACAAA | 0.412
34 | AAGTGTAT | 0.194
35 | AATGTATC | 0.284
36 | CAATATTA | 0.213
37 | AGTCTGCG | -0.0616
38 | CAAGATAG | -0.0379
39 | AAGTCGCG | 0.111
40 | CCTTGGGC | -0.362
41 | AATTACGC | 0.431
42 | GCTGTTAC | -0.0161
43 | CCATGATA | -0.142
44 | TCAGAACA | 0.196
45 | AAACGTGA | 0.168
46 | GACGCGTA | 0.383
47 | ACGTGTCT | 0.193
48 | AACATGTT | 0.46
49 | AATACGCA | 0.385
50 | TCTACACA | 0.445

Row | Sequence | PBM E-score
51 | CCTTGTAC | 0.327
52 | GATTTAGA | -0.00065
53 | ACACGCAG | 0.313
54 | ATGTACAT | 0.457
55 | ATTAACGA | 0.317
56 | CTGTTTAC | 0.371
57 | GCACGGTA | -0.0709
58 | ACGTTAAC | 0.281
59 | CACACGCA | 0.19
60 | ATTATGTC | 0.164
61 | CCGTAAAC | 0.199
62 | ACCTGAGG | -0.266
63 | AACACGCC | 0.359
64 | AGACATGG | 0.21
65 | AAACACAC | 0.34
66 | ATTTGCTG | 0.024
67 | ACTCCACA | 0.0494
68 | GTTACATA | 0.421
69 | TGAAGGAA | -0.0399
70 | GGATTAGA | -0.216
71 | ACCTAAAC | 0.098
72 | ACTCTGTA | 0.204
73 | ACCCCTAT | -0.208
74 | AAACACGT | 0.361
75 | AATACAGG | 0.2

Row | Sequence | PBM E-score
76 | AAGGAGCA | -0.237
77 | AGCTGCAA | -0.227
78 | GAACACGC | 0.299
79 | AGTAGAGG | -0.226
80 | CACATTGA | 0.097
81 | ACATACCA | 0.227
82 | CCTCTTCG | -0.127
83 | CCTGCGGC | -0.341
84 | TAACGCCA | 0.0809
85 | GCTACACA | 0.323
86 | TACATCTA | 0.263
87 | CCTTGTAA | 0.454
88 | GAACACGA | 0.287
89 | ACGTCCCT | 0.163
90 | CAGGCCCA | -0.135
91 | GAGCTCCC | -0.322
92 | CACCGGGC | -0.256
93 | CACGGCTC | -0.0568
94 | ACTATCTG | -0.156
95 | ATAAAGAA | 0.0809
96 | CCTACACC | -0.00672
97 | CTGCAAAG | -0.0914
98 | GCATGTCA | 0.36
99 | ACACGTCT | 0.368
100 | ACTTGCCA | -0.0087

Row | Sequence | PBM E-score
101 | AATTTTAC | 0.347
102 | ATAATGTA | 0.273
103 | CTACACCA | 0.165
104 | ACGTTGCG | 0.0728
105 | AACCTAGA | -0.109
106 | GGATGACC | -0.218
107 | TTGTTAAA | 0.359
108 | CCCTTTAC | 0.134
109 | TGATTAAA | 0.133
110 | GAACACAA | 0.319
111 | CTACACGA | 0.451
112 | CTTGTATA | 0.289
113 | ACACGTAT | 0.369
114 | CTCTAGAG | -0.148
115 | CACATGAC | 0.267
116 | GGCATGTA | 0.439
117 | AGAATAGC | -0.15
118 | ACTGTGTA | 0.443
119 | CTCTGACA | 0.132
120 | AGATTACA | 0.411
121 | AGATTACT | 0.141
122 | AACATAAG | 0.391
123 | CTCGTGTC | 0.257
124 | AGAGAATG | -0.0972
125 | GGTGTTTA | 0.112

Row | Sequence | PBM E-score
126 | CGCGTTAG | 0.3
127 | ATCTGCCA | -0.149
128 | TCCCTGAA | -0.0392
129 | CCACGCTC | -0.335
130 | AATATGCT | 0.0361
131 | CACATTAG | -0.078
132 | CGATGGAC | 0.0281
133 | TCGCCTCA | -0.118
134 | GCAGCTCA | -0.181
135 | AGGATATG | -0.0728
136 | TCTTAAGA | -0.132
137 | ATGGTGAA | -0.0612
138 | ACTACATA | 0.378
139 | AGGTATTC | 0.139
140 | AACTGTTG | -0.104
141 | GCACATGA | 0.0937
142 | AGAATCTC | -0.015
143 | GATATACA | 0.339
144 | TCCTATCA | -0.172
145 | TAACATGA | 0.462
146 | ACACGCTA | 0.414
147 | AACGTGTG | 0.233
148 | ACCACCAG | -0.148
149 | ACATGCTC | 0.388
150 | GTACACCA | 0.089

Row | Sequence | PBM E-score
151 | CTAGACGA | -0.137
152 | CGATCCGA | -0.256
153 | ATGTATTA | 0.428
154 | ATACTATC | 0.0717
155 | ACTTTACT | 0.109
156 | GTGTTAAC | 0.462
157 | AAGCGTGG | -0.0995
158 | ACGTAACC | 0.22
159 | GATCTTTA | 0.131
160 | GGTGCTCA | -0.179
161 | CCCTTGGC | -0.35
162 | ATCCAGCA | -0.0498
163 | AATGTAGG | 0.0581
164 | CCGTGTTC | 0.328
165 | CGCGTATC | 0.219
166 | ATGCTGGC | 0.0473
167 | CATGTTAG | 0.422
168 | GATAACAC | 0.39
169 | CACAGATC | -0.0314
170 | ATTAATGA | 0.0848
171 | CGGTGTCA | -0.0723
172 | AGTTGAAA | 0.0609

Reference: the supplement of paper PMC3334620
